Screens as filed in PubChem BioAssay.
NPC1 prom act: qHTS Assay for NPC1 Promoter Activators | Potency, µM (highest dose often 9.22 µM), for inactives: at the top dose activation, most hits filed as activators | 320,000 tested, 2.4% active | Huh7 NPC1 promoter luciferase reporter, 24 h; also: % of control where 0% means no effect; nearly all actives have a fitted effect of over 60% in size
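Luciferase expression driven by the NPC1 promoter was measured in stably transfected Huh7 cells after a 24 h compound incubation, using a luciferase reagent and a luminescence read.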
ELG1 DNA repair: qHTS screen for small molecules that inhibit ELG1-dependent DNA repair in human embryonic kidney (HEK293T) cells expressing luciferase-tagged ELG1; HEK293T ELG1-luciferase reporter, luminescence, 16 h; DNA damage induced by 5-fluorouridine; Potency, µM (top dose mostly 46.1 µM), for inactives: at the top dose activity change, negative = inhibition, actives largely listed as inhibitors; 330,000 tested, 2.3% active; AID 504467, 2011; also: % is scaled to controls: 0 for no effect and ±100 for the full control effect; nearly all actives have a fitted effect of over 55% in size
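5-Fluorouridine DNA damage + compound/DMSO, 2,000 cells/well, 16 h, 37 °C/5% CO2. ONE-Glo, 30 min RT, luminescence. Readout = decrease in reporter signal.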
FLuc modulator: qHTS profiling assay for firefly luciferase inhibitor/activator using purifed enzyme and Km concentrations of substrates (counterscreen for miR-21 project); Luciferin 4-monooxygenase (Photinus pyralis), P08659; purified FLuc, Km substrates, luminescence inhibition; Potency, µM (highest dose often 57.5 µM), inactives show at the top dose activity change, negative = inhibition, actives largely listed as inhibitors; 360,000 tested, 6.9% active; AID 588342, 2011;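 also: plate controls were vehicle for no effect and reference inhibitor for full effect; nearly all actives have a fitted effect of over 55% in size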
Target sequence (P08659 whole entry, looked up): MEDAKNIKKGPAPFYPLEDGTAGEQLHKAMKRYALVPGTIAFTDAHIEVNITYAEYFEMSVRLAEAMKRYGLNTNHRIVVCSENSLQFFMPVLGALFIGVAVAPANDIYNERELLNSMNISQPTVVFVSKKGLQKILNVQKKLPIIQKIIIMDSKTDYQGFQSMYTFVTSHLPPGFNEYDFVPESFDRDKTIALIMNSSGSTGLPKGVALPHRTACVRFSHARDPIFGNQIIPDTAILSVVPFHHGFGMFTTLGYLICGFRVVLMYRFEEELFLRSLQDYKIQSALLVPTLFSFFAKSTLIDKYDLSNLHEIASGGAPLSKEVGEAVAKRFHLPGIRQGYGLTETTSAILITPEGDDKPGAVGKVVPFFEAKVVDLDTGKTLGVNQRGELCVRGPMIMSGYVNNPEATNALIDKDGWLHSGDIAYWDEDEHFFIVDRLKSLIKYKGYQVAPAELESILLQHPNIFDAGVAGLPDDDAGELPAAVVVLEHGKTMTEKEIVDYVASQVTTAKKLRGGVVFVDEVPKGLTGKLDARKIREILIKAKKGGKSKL
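Purified P. pyralis luciferase, 10 nM final, with Km-level 10 uM D-luciferin and 10 uM ATP in 50 mM Tris acetate pH 7.5, 10 mM Mg acetate, 0.01% Tween-20, 0.05% BSA; 6-point qHTS titration about 60 µM downward; luminescence read.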
Rab9 promoter act: qHTS Assay for Rab9 Promoter Activators; Huh7 Rab9 promoter-luciferase reporter, luminescence, 24 h; AID 485297, 2010; Potency, µM (doses to about 9.22 µM), without a hit: at the highest dose activation, negative = inhibition, most hits filed as activators; 320,000 tested, 2.8% active; also: % of control where 0% means no effect; nearly all actives have a fitted effect of over 60% in size
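Using Huh7 cells stably transfected with Rab9 promoter–luciferase, compounds were incubated 24 h at 37 °C, 5% CO2; luciferase luminescence was read 10 min after reagent addition.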
ELG1 genotoxic: qHTS screen for small molecules that induce genotoxicity in human embryonic kidney (HEK293T) cells expressing luciferase-tagged ELG1. HEK293T ELG1-luciferase reporter, luminescence, 16 h. Potency, µM (top dose mostly 46 µM), without a hit: at the highest dose activity change, positive = activation, usual class: activators. 330,000 tested, 1.3% active. AID 504466, 2011; also: % of control where 0% means no effect; nearly all actives have a fitted effect of over 60% in size
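Luminescence read-out: rising ELG1-luciferase signal, reflecting elevated ELG1 protein under genetic stress, flags genotoxic compounds. Cells were treated for 16 hr at 37 °C before ONE-Glo detection.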
SMN2 splice up: qHTS Assay for Enhancers of SMN2 Splice Variant Expression. HEK293 SMN2-luciferase splicing reporter, luminescence, 30-36 h. Potency, µM (series often up to 46.1 µM), for the others: at the top dose activity change, positive = activation, usual class: activators. 210,000 tested, 2.8% active. AID 1458, 2008; also: % of control where 0% means no effect; nearly all actives have a fitted effect of over 55% in size
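HEK293 cells carry an SMN2 minigene-luciferase reporter in which exon 7 inclusion puts luciferase in frame. Cells were seeded at 2000 cells/well, attached for 10-12 hours, then exposed to compounds for 30-36 hours at 37C before ONE-Glo luminescence.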
Active calls of the source: *; ? = inconclusive; · = no result given; [ ] = another dose, or the depositor's remark. In the library only some 9.4% were active in any assay of this set; here they are far more common. Calls follow the shape of the dose curve; as a rule, active = well fitted curve in the direction sought with a large enough effect; inconclusive = small, poorly fitted or top-dose-only effect, or another doubt; inactive = no such curve, though single readings can be large; an effect the other way counts as inactive or inconclusive. Potency is read from the fitted curve at half-maximal effect.

SMILES	NPC1 prom act	ELG1 DNA repair	FLuc modulator	Rab9 promoter act	ELG1 genotoxic	SMN2 splice up
Clc1c(-c2ccccc2)nc2ccccn12	4µM*	?	12µM*	2.5µM*	?	·
Oc1ccc(Cl)cc1N=Cc1sc2ccccc2c1Cl	2%	?	-17%	1%	29%	-17%
Cc1cccc(-n2ncc(C(=O)NCc3ccco3)c2C2CCN(C(=O)OC(C)(C)C)CC2)c1	·	·	-5%	·	·	·
CC(=O)Nc1cccc(C(=O)N/N=C/c2c[nH]c3ccccc23)c1	28%	20%	15µM*	23%	4%	·
COc1ccc(NC(=O)CSc2nc(-c3cccc(C)c3)[nH]c2-c2ccccc2)cc1OC	·	·	-18%	·	·	-22%
CCOc1ccc(NC(=O)c2oc3ccccc3c2NC(=O)c2ccc(OC)cc2OC)cc1	·	·	6%	·	·	2%
CCOC(=O)c1c(C)[nH]c(C(=O)C(C)Sc2ccc(Cl)cc2)c1C (stereo not given)	14%	?	27µM*	?	1%	2%
CC(C)c1ccc(/C=C/C(=O)NCc2ccc(S(N)(=O)=O)cc2)cc1	-2%	?	13µM*	18%	1%	-31%
CC(=O)N1CCC2(CCCN(Cc3cc(C(F)(F)F)cc(C(F)(F)F)c3)C2)CC1	·	·	·	·	·	-16%
CCOC(=O)c1c(S(=O)(=O)N2CCC(C(=O)NCc3ccc(F)cc3)CC2)c(C)n(C)c1C	·	·	7%	·	·	·
COc1cc([N+](=O)[O-])ccc1NC(=S)NNC(=O)CCC(=O)Nc1ccccc1Cl	?	?	?	?	9.2µM*	·
CSc1ccccc1C(=O)Nc1c(C)cccc1C	-4%	-15%	3%	-2%	0%	·
N#CC1=C(N)N2C(=C(C#N)C1c1ccccc1)Sc1ccccc12 (stereo not given)	5%	13%	-5%	5%	9%	?
CC(C)(C)n1ncc2c(=O)n(CC(=O)NCc3ccco3)cnc21	3.2µM*	?	?	3.2µM*	?	13µM*
CCOc1cccc(C(=O)Nc2ccc(N3CCCC3)cc2)c1	?	?	6µM*	?	18%	·
Cc1ccccc1-c1cc(Nc2ccc(F)cc2)ncn1	·	·	·	·	·	15%
O=C(NCCc1ccccc1)c1ccc2c(c1)CCN2S(=O)(=O)c1ccccc1	·	·	3%	·	·	1%
COCC(C)n1c(C)cc(C(=O)COC(=O)c2n[nH]c3ccccc23)c1C (stereo not given)	1µM*	?	3µM*	0.63µM*	?	-9%
Brc1ccc(-c2noc(CCc3ccccc3)n2)o1	19%	?	24µM*	19%	15%	18%
O=C(COC(=O)C1CCC1)NCc1ccc(Cl)cc1Cl	0%	7%	17µM*	2%	12%	·
CC1(CC(=O)N/N=C/c2ccc(-c3ccc(Cl)cc3)o2)OCCO1	8%	?	3.4µM*	13%	7%	9%
COc1ccc(CCNC(=O)C(=O)Nc2ccccc2F)cc1	·	·	0%	·	·	1%
Cc1c(C(=O)Nc2cccc(C(F)(F)F)c2)oc2ccc3c(c12)C(=O)CC(C)(C)O3	·	·	3.4µM*	·	·	·
Cn1c(=N)n(CC(=O)c2ccccc2)c2ccccc21	3.2µM*	?	1.2µM*	1.1µM*	0.37µM*	·
CC#CCN1c2ccccc2[C@]23C[C@@H](C(=O)OC)N(S(=O)(=O)c4ccc(OC)cc4)C2=NC(C(=O)OC)=C(C(=O)OC)[C@H]13	·	·	·	·	·	2%[9.22 µM]
CC(=O)Oc1ccccc1N(C(C)=O)S(=O)(=O)c1ccc2ccccc2c1	0%	0%	-5%	9%	-1%	8%
COc1cc(/C=N/NC(=Nc2ccc(C)cc2)c2nc3ccccc3s2)ccc1O	28%	?	2.7µM*	?	2.6µM*	-9%
